The list is not random: actives were taken first. Their share in the collection is about 12%.
HP1b binding inh: inhibitors of HP1-beta chromodomain binding to methylated histone tails. Potency, µM (highest dose often 114 µM), actives largely listed as inhibitors. 0.56% of 390,000 active. P83916. AlphaScreen HP1-beta / biotin-H3K9me3 peptide binding; further: nearly all actives have a fitted effect of over 70% in size
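Compound inhibition of the preformed complex between 50 nM HP1-beta and 50 nM biotinylated H3K9me3 peptide was read by AlphaScreen. Buffer was PBS pH 7.4 with 0.01% Tween-20. Incubations ran 30 min at room temperature, with 10 ug/mL donor/acceptor beads.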
JMJD2A Tudor inh: JMJD2A Tudor domain (human) inhibition | 4.4% of 390,000 active | AlphaScreen JMJD2A-Tudor / H3K4me3 peptide binding | Potency, µM (series often up to 114 µM), usual class: inhibitors | AID 504339 | O75164; further: nearly all actives have a fitted effect of over 50% in size
BAZ2B inh: inhibitors of human BAZ2B bromodomain. AlphaScreen BAZ2B-H3K14Ac peptide displacement. 4.4% of 360,000 active. Q9UIF8. Potency, µM (highest dose often 114 µM), actives largely listed as inhibitors; further: nearly all actives have a fitted effect of over 60% in size
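In this displacement format the biotinylated H3(5-23) peptide acetylated at Lys14 serves as ligand at 50 nM, with BAZ2B at 50 nM in PBS pH 7.4 containing 0.01% Tween-20. Donor and acceptor beads are 10 ug/mL final.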
L3MBTL1 inh: blocks human L3MBTL1; Q9Y468; AlphaScreen L3MBTL1–H3K9me1 peptide binding; Potency, µM (top dose mostly 57.1 µM), actives largely listed as inhibitors; 0.66% of 230,000 active; further: nearly all actives have a fitted effect of over 60% in size
Target sequence (Q9Y468 whole entry, looked up): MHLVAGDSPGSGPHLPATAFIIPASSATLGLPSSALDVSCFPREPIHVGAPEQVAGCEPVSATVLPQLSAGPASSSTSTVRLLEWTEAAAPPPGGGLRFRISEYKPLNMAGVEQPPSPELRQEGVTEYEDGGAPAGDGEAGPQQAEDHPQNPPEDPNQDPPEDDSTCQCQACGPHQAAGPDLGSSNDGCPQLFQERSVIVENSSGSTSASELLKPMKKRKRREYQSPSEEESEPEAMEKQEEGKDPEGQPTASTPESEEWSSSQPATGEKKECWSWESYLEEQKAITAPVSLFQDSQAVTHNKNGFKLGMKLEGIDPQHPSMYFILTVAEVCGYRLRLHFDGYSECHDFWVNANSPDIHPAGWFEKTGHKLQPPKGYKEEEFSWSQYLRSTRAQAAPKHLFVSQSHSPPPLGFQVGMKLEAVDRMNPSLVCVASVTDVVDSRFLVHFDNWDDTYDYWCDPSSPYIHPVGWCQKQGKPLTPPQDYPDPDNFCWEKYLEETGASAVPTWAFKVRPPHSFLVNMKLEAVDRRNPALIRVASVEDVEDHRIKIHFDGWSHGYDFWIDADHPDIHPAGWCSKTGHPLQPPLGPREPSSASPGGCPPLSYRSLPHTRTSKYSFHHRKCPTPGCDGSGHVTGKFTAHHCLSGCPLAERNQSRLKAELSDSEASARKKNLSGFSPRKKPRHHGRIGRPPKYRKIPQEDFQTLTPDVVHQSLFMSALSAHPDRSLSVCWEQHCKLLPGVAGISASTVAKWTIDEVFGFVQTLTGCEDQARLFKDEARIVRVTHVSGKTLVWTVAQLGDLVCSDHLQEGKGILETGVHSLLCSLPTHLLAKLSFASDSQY
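First, the protein-peptide complex forms for 30 min at room temperature (L3MBTL1 50 nM, biotinylated H3K9me1 peptide 75 nM). Next, compounds are pin-transferred and incubated 30 min. Finally, AlphaScreen beads are added and read after 30 min.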
Sfp inh: Sfp phosphopantetheinyl transferase inhibition; Potency, µM, usual class: inhibitors; Biochemical Sfp PPTase activity, qHTS; 3.5% of 310,000 active; Q9F4F7;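 further: the enzyme is Sfp with the accession as filed and its product quenches rhodamine fluorescence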
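Reaction rates are the 30-min fluorescence difference (ex 525, em 598 nm) in wells containing 15 nM Sfp, 5 uM rhodamine-CoA and 12.5 uM BHQ-2-YbbR at pH 7.6 with 10 mM MgCl2.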
G9a inh: inhibitors of human histone lysine methyltransferase G9a; Q96KQ7; G9a H3K9 monomethylation, AlphaScreen, 2 h; Potency, µM (doses to about 102 µM), most hits filed as inhibitors; 8.8% of 350,000 active; AID 504332; further: nearly all actives have a fitted effect of over 75% in size
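Methyltransferase reactions run at room temperature for 2 h (20 nM enzyme, 500 nM biotin-H3K9 peptide, 20 uM SAM) after a 15 min compound preincubation; product detected by AlphaScreen beads and anti-H3K9me1 antibody.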
Hits are given with their value; - = inactive; ? = inconclusive; . = no result shown; [ ] = another dose, or the depositor's remark. The call rests on the fitted dose curve; in most records, active means well fitted curve in the direction sought with a large enough effect; inconclusive means small, poorly fitted or top-dose-only effect, or another doubt; inactive means no such curve, though single readings can be large; an effect the other way counts as inactive or inconclusive.

SMILES | HP1b binding inh | JMJD2A Tudor inh | BAZ2B inh | L3MBTL1 inh | Sfp inh | G9a inh
COc1cccc(C(=O)Nc2cccc(OCc3cc(=O)n4cccc(C)c4n3)c2)c1 | - | - | - | . | . | -
C[C@@](O)(/C=C/[C@H]1CC=CC(=O)O1)[C@@H](C[C@@H](O)\C=C/C=C\C=C\CO)OP(=O)(O)O | . | . | . | . | - | -[12.7 µM]
CCOc1ccc(-n2nc3cc(C)c(N)cc3n2)cc1 | - | - | ? | - | - | .
COc1ccc2nc(N=NC3=C(O)CC(C)(C)CC3=O)sc2c1 | ? | ? | 40µM | . | ? | ?
O=C(NCS(=O)(=O)c1ccccc1)c1ccccc1 | - | - | - | - | - | 50.1µM
Cc1cccc(N(CC(=O)NCc2ccccc2)C(=O)Cn2nnc(-c3ccc(C)o3)n2)c1 | - | - | - | - | - | -
CCN(C(=O)CSc1ncccn1)c1cccc2ccccc12 | - | - | . | - | . | .
COc1ccc(CNC(=O)C2CCN(c3nc(-c4ccccc4)nc4c3CCC4)CC2)cc1 | - | - | - | . | 50µM | -
CC(Sc1ccccc1)C(=O)Nc1ccc(N2CCOCC2)cc1 (stereo unspecified) | - | - | - | . | - | -
Cc1ccc(C)c2sc(N3CCN(C(=O)c4ccc([N+](=O)[O-])o4)CC3)nc12 | ? | - | - | - | . | ?
COc1cccc(-c2nnc(-c3ccccc3NC(=O)c3cccc(C(F)(F)F)c3)o2)c1 | - | - | - | . | . | -
NC(=O)C1CCN(C(=O)CCc2nc3sc4c(c3c(=O)[nH]2)CCCC4)CC1 | - | ? | 50µM | ? | . | 50µM
O=C(NC(Nc1nc2ccc([N+](=O)[O-])cc2s1)(C(F)(F)F)C(F)(F)F)c1ccccc1Cl | - | ? | - | - | - | 79µM
COc1cc(/C=N/Nc2ccc(C(F)(F)F)cn2)cc(OC)c1O | - | - | - | - | ? | 39.8µM
O=C(CN1C(=O)NC2(CCCCCCC2)C1=O)Nc1ccc(OC(F)F)cc1 | - | - | . | - | . | .
Cc1c(NS(=O)(=O)c2ccccc2)cc(Cl)c(O)c1C | ? | 89µM | - | - | ? | ?
COc1ccc(C(=O)N/C(=C\c2ccccc2)C(=O)NCc2cccnc2)cc1 | - | - | - | . | - | -
O=C(Cc1ccccc1)Nc1c(C(=O)N2CCN(c3ccc(F)cc3)CC2)oc2ccccc12 | - | - | - | . | . | -
COc1ccc(Cl)cc1C(=O)CSc1nc(N)cc(N)n1 | - | ? | - | - | - | 50µM
CCCCN(CCCC)CCNC(=O)c1cn(CC)c2ccc(S(=O)(=O)N3CCc4ccccc4C3)cc2c1=O | - | ? | - | . | - | -
Cc1cc(C)c2c(=O)n(CC(=O)NCCCN3CCN(c4ccccc4F)CC3)sc2n1 | 2.5µM | 1µM | ? | - | 4.5µM | 1.1µM
CC(C)CC[n+]1ccccc1/C=C/c1ccc(N(C)C)cc1 | - | - | - | . | - | 31.6µM
COC(=O)CC1C(=O)NCCN1C(=O)c1cc([N+](=O)[O-])ccc1Cl (stereo unspecified) | - | - | ? | - | - | -
O=C(NC(=S)Nc1ccc(S(=O)(=O)Nc2ncccn2)cc1)c1ccc(Br)cc1 | ? | - | - | - | ? | 50µM
CCOc1ccc2nc(NC(=O)c3ccoc3C)sc2c1 | - | - | - | - | 89µM | -
SMILES | HP1b binding inh | JMJD2A Tudor inh | BAZ2B inh | L3MBTL1 inh | Sfp inh | G9a inh
Cc1cc(C)cc(NC(=O)C2CCN(C(=O)[C@@H]3Cc4ccccc4CN3)CC2)c1 | - | 22µM | ? | . | - | 50µM
COCCn1c(=O)c(C)nc2cnc(Nc3ccccc3)nc21 | . | . | . | . | - | -[0.501 µM]
CNS(=O)(=O)c1cccc(C(=O)OCC(=O)NC2CCCC2)c1 | - | - | - | . | - | -[2.33 µM]
CC1(C)Oc2ccc3ccc(=O)oc3c2/C(=C/O)C1=O | - | - | - | - | - | 44.7µM
O=C(CC1C(=O)NCCN1Cc1ccc(F)cc1)NCCN1CCCc2ccccc21 (stereo unspecified) | - | ? | 79µM | - | ? | .
Cc1ccc(S(=O)(=O)/C=C2\NC(=O)CS2)cc1 | - | - | - | . | - | ?
Cc1ccc([N+](=O)[O-])cc1N=C(c1cccc([N+](=O)[O-])c1)N1CCOCC1 | - | -[11.4 µM] | - | - | - | -[0.0925 µM]
Cc1ccc(NC(=O)Cn2nc(C(=O)O)c3ccccc3c2=O)cc1S(=O)(=O)N1CCCCCC1 | - | - | . | . | . | .
Nc1[nH]n2c(=O)cc(-c3ccccc3)nc2c1N=Nc1ccccc1 | - | - | - | - | - | ?

Screening results deposited in PubChem BioAssay by National Center for Advancing Translational Sciences (NCATS).
